Assay outcomes (PubChem)
The list is not random: actives were taken first. Their share in the collection is about 19%.
TDP1 cell noCPT: qHTS for Inhibitors of human tyrosyl-DNA phosphodiesterase 1 (TDP1): qHTS in cells in absence of CPT; AID 686978, 2013; Potency, µM (highest dose often 46.2 µM), actives largely listed as inhibitors; DT40 Tdp1-/- hTDP1 cells, no CPT, ATP luminescence, 48 h; 15% of 420,000 active; note: nearly all actives have a fitted effect of over 55% in size
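Growth kinetics read by CellTiter-Glo luminescence after ≥48 hr at 37 °C. Cells: DT40 Tdp1-/- stably carrying human TDP1, 400 per well, compound exposure in the absence of CPT (DMSO vehicle).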
IL-1B inflam inh: blocks inflammasome-driven IL-1 beta release; THP-1 LPS/ATP IL-1B secretion, AlphaLISA, 16 h; active compounds read low; AID 743279; activity change, % at 57.5 µM; 4.7% of 360,000 active; in the data active = activity change below about -50%; inconclusive = mostly about -30% to -49%
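THP-1 cells pretreated 1 hr with compounds (up to 57.5 uM final), then stimulated with LPS (250 ng/mL final) plus ATP (1.25 mM final); secreted IL-1B measured by AlphaLISA after 16 hr, decreased signal indicating inhibition.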
MCF10A rerep: inducers of DNA re-replication in MCF 10A breast cells. MCF 10A DNA re-replication, Hoechst nuclear intensity, 48 h. Potency, µM (highest dose often 46.1 µM), most hits filed as activators. 2.9% of 350,000 active. AID 624296; note: nearly all actives have a fitted effect of over 50% in size
SW480 rerep: induces DNA re-replication in SW480 colon adenocarcinoma cells; Potency, µM (doses to about 46.1 µM), hits mostly activators; 1.8% of 340,000 active; SW480 DNA re-replication, Hoechst DNA content imaging, 48 h; note: nearly all actives have a fitted effect of over 55% in size
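250 cells/well; 23 nL cpd via pin tool; 48 hr, 37 C, 5% CO2; Hoechst 40 min; imager read of total nuclear intensity, ex 405/em 500-530 nm.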
DT40 TDP1 CPT: growth inhibition of DT40 Tdp1-/-;hTDP1 cells with camptothecin (screen for TDP1 inhibitors). chicken DT40 Tdp1-/-;hTDP1 cells + 20 nM CPT, ATP luminescence, 48 h. Potency, µM (highest dose often 46.2 µM), usual class: inhibitors. 12% of 420,000 active. AID 686979; note: nearly all actives have a fitted effect of over 55% in size
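Chicken DT40 Tdp1-/- cells complemented with human TDP1, 400 cells/well, exposed to compounds plus 20 nM camptothecin for at least 48 h at 37 C; viability read as ATP content by CellTiter-Glo luminescence.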
BCR signal inh: inhibitors of chronic active B-cell receptor signaling; ABC-DLBCL IkBa-CBG/CBR reporter, luminescence ratio, 4 h; Potency, µM (highest dose often 46.1 µM), actives largely listed as inhibitors; 0.05% of 340,000 active; active = well fitted inhibition curve with a large enough effect in the signal ratio, with a control signal flat, not every such curve was filed as active; inconclusive = small, poorly fitted or top-dose-only effect, or effect the other way, or a change in a side signal; the % refers to the signal ratio
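TMD8 ABC-DLBCL cells carrying doxycycline-inducible green luciferase fused to IkappaBalpha plus unfused red luciferase were exposed to compounds (up to 46 uM) for 4 hrs at 37C. Activity came from the overlap-corrected green/red luminescence ratio.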
Numbers stand for hits; – = inactive; ? = inconclusive; · = no result given. Unless noted, calls come from the whole dose curve; as a rule, active = well fitted curve in the direction sought with a large enough effect; inconclusive = small, poorly fitted or top-dose-only effect, or another doubt; inactive = no such curve, though single readings can be large; an effect the other way counts as inactive or inconclusive.

SMILES	TDP1 cell noCPT	IL-1B inflam inh	MCF10A rerep	SW480 rerep	DT40 TDP1 CPT	BCR signal inh
O=C(C1CC(=O)N(c2ccc(F)cc2)C1)N1CCN(c2ccc(F)cc2)CC1 (centres undefined)	–	–	–	–	–	–
Cc1sc2ncn(CC(=O)N3CCCCC3)c(=O)c2c1S(=O)(=O)N1CCC(C)CC1	–	–	–	–	–	–
Cc1sc2nc(CSc3ncn[nH]3)[nH]c(=O)c2c1C	?	–	–	–	?	–
CC1CN(C(=O)CCNC(=O)c2ccccc2Cl)CC(C)O1 (centres undefined)	–	–	–	–	–	–
CC1Cc2cc(S(=O)(=O)NCc3ccccc3Cl)ccc2N1C(=O)C1CCC1 (centres undefined)	7.3µM	·	·	·	15µM	·
Nc1ccc2nc(-c3cccc(-c4nc5ccc(N)cc5[nH]4)c3)[nH]c2c1	?	–	–	–	–	?
CCOc1cc(C(=O)OCc2cc(=O)n3c(C)csc3n2)cc(OCC)c1OCC	–	·	·	·	–	·
CS(=O)(=O)N1N=C(c2ccccc2)CC1c1ccc2nccnc2c1 (centres undefined)	26µM	–	?	–	?	–
COc1ccccc1CNC(=O)c1ccc(CSc2nc3ccncc3n2Cc2cccc(F)c2)cc1	18µM	·	·	·	?	·
C=C(CCC(=O)c1ccccc1)C(=O)c1ccccc1	2.1µM	-83	9.2µM	?	6.5µM	?
CCOC(=O)C1=NN(C(=O)c2ccccc2)C(O)(c2ccc(C)cc2)C1 (centres undefined)	25.9µM	–	–	–	?	?
CCc1nc2c(OCCn3cccc3)cccn2c1N(C)C(=O)c1ccc(OC)cc1	–	–	·	·	–	·
O=S(=O)(Nc1nc2ccccc2nc1Cl)c1ccccc1	–	–	–	–	–	–
C=C1C=C(C(F)F)n2ncc(C(=O)N3CCN(c4ccccn4)CC3)c2N1	–	·	·	·	–	·
O=C(NC1CCCCC1)c1cccc(NC(=O)c2ccccc2Cl)c1	?	–	·	·	?	·
COc1ccc(NC(=O)CSC2=Nc3ccccc3C3=NC(Cc4ccccc4)C(=O)N23)cc1Cl (centres undefined)	?	·	·	·	21µM	·
CC(C)(C)Cc1c(-c2ccc(Cl)cc2)nc2ccc(Cl)cn12	?	–	·	·	?	·
C(=N\Nc1nc(Nc2ccccc2)nc(Nc2ccccc2)n1)/c1ccncc1	–	–	–	–	?	–
O=Cc1ccc(OC(=O)c2cc(Cl)nc3ccccc23)cc1	21µM	–	?	–	?	–
CC(=O)Nc1ccc(C(=O)OCC(=O)Nc2c(C)n(C)n(-c3ccccc3)c2=O)cc1	–	–	–	–	–	–
CSc1ccc(S(=O)(=O)N(C)Cc2ccccc2)cc1	–	–	–	–	–	–
COc1cc(Br)c(CNc2cc(C)ccc2C)cc1OC	16µM	–	?	–	?	?
O=C(NCc1ccccc1)c1cc(C2COCCN2S(=O)(=O)c2ccccc2)on1 (centres undefined)	–	–	·	·	–	·
CCC1CSC(Nc2ccc(C(=O)/C=C/c3ccc(Oc4ccccc4)cc3)cc2)=N1 (centres undefined)	16µM	?	?	?	23µM	–
COc1cc2oc(-c3ccc(O)cc3)cc(=O)c2c(OC)c1O	?	?	–	–	?	?
SMILES	TDP1 cell noCPT	IL-1B inflam inh	MCF10A rerep	SW480 rerep	DT40 TDP1 CPT	BCR signal inh
Cc1sc2ncnc(N3CCN(Cc4ccccc4)CC3)c2c1-c1ccccc1	?	-56.0	16.4µM	–	?	–
CN(C)C(=O)CSc1nc(-c2ccccc2)nc2c1CCCC2	?	-70	–	?	?	–
CCOC(=O)C1=CC[C@@H](c2ccc(F)cc2)N(S(=O)(=O)c2ccc(C)cc2)[C@H]1c1ccccc1	23µM	–	·	·	16µM	·
CCc1ccc(-c2nn(CC(=O)NCc3ccccc3)c3c2cnc2ccc(F)cc23)cc1	–	·	·	·	–	·
CC(=O)c1ccc(NC(=O)C(C)Sc2n[nH]c(-c3cccnc3)n2)cc1 (centres undefined)	–	–	?	–	–	–
CCSc1nnc(NC(=O)Cc2ccc(OC)c(OC)c2)s1	–	–	–	–	–	–
Cc1ccc(S(=O)(=O)CCC(=O)Nc2nc(C(C)(C)C)cs2)cc1	?	–	?	–	?	–
Cc1ccc2c(c1)N(C(=O)c1ccc(F)cc1)C(C)(C)CC2(C)c1ccccc1 (centres undefined)	21µM	·	·	·	?	·
Cc1cc2c(cc3c(=O)n(CC(=O)NCCCN4CC(C)CC(C)C4)ncn32)s1 (centres undefined)	–	?	?	–	–	–
CC(C)Oc1ccc(S(=O)(=O)N2CCOCC2)cc1NC(=O)CC1CCCC1	?	–	–	–	?	–
CCOC(=O)C1=CCC(c2ccc(Cl)cc2)N(S(=O)(=O)c2ccc(C)cc2)C1 (centres undefined)	18µM	–	·	·	23µM	·
COc1cccc(C(O)c2nc(/C=C/c3ccc(C(F)(F)F)cc3)cs2)c1 (centres undefined)	?	–	·	·	?	·
O=C(CCc1nc(-c2ccccc2F)no1)NCCN1CCN(Cc2ccccc2)CC1	?	–	–	–	18µM	–
C=CCN=C(NC#N)SCC(=O)c1cccc(OC)c1	–	-57.0	?	?	–	?
CCOC(=O)C1C(=O)C=C(c2ccc(C)cc2)CC1c1ccc([N+](=O)[O-])cc1 (centres undefined)	13µM	–	–	–	?	–
COc1ccc(S(=O)(=O)N2CCN(CC(=O)NCCc3cccs3)CC2)cc1	–	–	–	–	–	–
CCCC[n+]1c(C)sc2ccc(C)cc21	?	–	–	–	?	–
CCOC(=O)N1CCN(C(=O)c2cc(COc3ccc4ncccc4c3)on2)CC1	6.5µM	–	?	–	6.5µM	?
COc1ccc(C(=O)/C=C/c2cn(CC(O)CN3CCN(C)CC3)c3ccccc23)cc1OC (centres undefined)	?	·	10µM	23µM	?	?
COc1ccc(Nc2nc(Nc3ccc(OC)cc3OC)nc(N3CCN(C)CC3)n2)c(OC)c1	16µM	·	?	?	?	–
